# In the supplement of paper PMC10849652:
# About 7,900 targets were measured; listed, in parts, are those with a hit and a random draw of the rest. About 0.6% of all pairs of compound and target were hits. A number with no mark means an inactive call.
# Experiments:
# Assay in all cases: log2 fold change, soluble protein after heating vs DMSO (PISA); higher = thermal stabilisation; K562 cells, 10 uM, 30 min; active = over 0.2 and 3.5 SD of the protein, either way, in both replicates (recomputed)
# [1] = compound: CS(=O)(=O)c1ccc(-c2cnc(N)c(C(=O)Nc3ccccc3)n2)cc1
# How it was run: (§1)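 K562 cells at 2×10^6 cells/mL were treated for 30 min with 10 μM compound, and aliquots were heated for 3 min over 48°C-58°C before pooling. Extraction used PBS with 0.5% NP-40 at 4°C, and soluble protein was the supernatant after 21,000xg for 90 min, measured by TMTpro 16plex LC-MS/MS with channel sums equalised. Thermal stability values, relative to control samples and from duplicates, are log2 fold changes.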
# [2] = compound: C[C@@H](Oc1cc(-c2cnn(C3CCNCC3)c2)cnc1N)c1c(Cl)ccc(F)c1Cl [crizotinib]
# How it was run: as §1
# [3] = compound: C[C@@H]1COCCN1C2=NC(=NC(=C2)C3(CC3)S(=O)(=O)C)C4=C5C=CNC5=CC=C4
# How it was run: as §1
# [4] = compound: C[C@H](C1=CC=C(C=C1)C(=O)NC2=C3C=CNC3=NC=C2)N
# How it was run: as §1
# [5] = compound: C[C@H](Nc1ncnc2nc[nH]c12)c1cc2cccc(Cl)c2c(=O)n1-c1ccccc1 [duvelisib]
# How it was run: as §1
# [6] = compound: Cc1cc(Nc2cc(CN3CCOCC3)c3nc(C)c(Cc4ccc(Cl)cc4F)n3n2)n[nH]1 [gandotinib]
# How it was run: as §1
# [7] = compound: Cc1cc(Nc2cc(N3CCN(C)CC3)nc(Sc3ccc(NC(=O)C4CC4)cc3)n2)n[nH]1 [tozasertib]
# How it was run: as §1
# [8] = compound: Cc1cc(SCc2sc(-c3ccc(C(F)(F)F)cc3)nc2C)ccc1OCC(=O)O
# How it was run: as §1
# [9] = compound: Cc1ccc(-n2nc(C(C)(C)C)cc2NC(=O)Nc2ccc(OCCN3CCOCC3)c3ccccc23)cc1 [doramapimod]
# How it was run: as §1
# [10] = compound: Cc1ccc(C(=O)N(CCCN)[C@@H](c2nc3cc(Cl)ccc3c(=O)n2Cc2ccccc2)C(C)C)cc1 [ispinesib]
# How it was run: as §1
# Chain of UniProt Q9UMR5 (Q9UMR5 whole entry, looked up): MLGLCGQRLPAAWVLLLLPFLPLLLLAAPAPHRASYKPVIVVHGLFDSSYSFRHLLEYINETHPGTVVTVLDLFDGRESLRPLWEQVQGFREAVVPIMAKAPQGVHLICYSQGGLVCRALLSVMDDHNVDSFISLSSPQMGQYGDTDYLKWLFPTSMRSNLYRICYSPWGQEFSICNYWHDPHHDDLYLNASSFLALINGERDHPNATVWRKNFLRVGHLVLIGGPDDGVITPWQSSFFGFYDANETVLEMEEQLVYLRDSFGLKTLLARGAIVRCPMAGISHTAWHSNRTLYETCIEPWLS
# Chain of UniProt P14618 (P14618 whole entry, looked up): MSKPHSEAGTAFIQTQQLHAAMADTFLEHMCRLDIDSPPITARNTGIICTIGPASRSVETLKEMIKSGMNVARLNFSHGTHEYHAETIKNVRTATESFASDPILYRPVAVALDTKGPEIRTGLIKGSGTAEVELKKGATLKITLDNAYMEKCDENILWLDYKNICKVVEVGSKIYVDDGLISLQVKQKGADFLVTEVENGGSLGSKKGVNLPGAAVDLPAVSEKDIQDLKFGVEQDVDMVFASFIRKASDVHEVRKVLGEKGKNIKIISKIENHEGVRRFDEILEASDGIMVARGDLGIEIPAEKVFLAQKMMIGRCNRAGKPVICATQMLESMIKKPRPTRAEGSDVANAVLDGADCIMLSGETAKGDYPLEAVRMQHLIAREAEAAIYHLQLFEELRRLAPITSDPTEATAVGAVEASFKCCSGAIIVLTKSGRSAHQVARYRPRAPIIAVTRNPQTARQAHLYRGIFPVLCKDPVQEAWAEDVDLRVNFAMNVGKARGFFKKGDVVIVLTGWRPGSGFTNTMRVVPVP
# Chain of UniProt P19174 (P19174 whole entry, looked up): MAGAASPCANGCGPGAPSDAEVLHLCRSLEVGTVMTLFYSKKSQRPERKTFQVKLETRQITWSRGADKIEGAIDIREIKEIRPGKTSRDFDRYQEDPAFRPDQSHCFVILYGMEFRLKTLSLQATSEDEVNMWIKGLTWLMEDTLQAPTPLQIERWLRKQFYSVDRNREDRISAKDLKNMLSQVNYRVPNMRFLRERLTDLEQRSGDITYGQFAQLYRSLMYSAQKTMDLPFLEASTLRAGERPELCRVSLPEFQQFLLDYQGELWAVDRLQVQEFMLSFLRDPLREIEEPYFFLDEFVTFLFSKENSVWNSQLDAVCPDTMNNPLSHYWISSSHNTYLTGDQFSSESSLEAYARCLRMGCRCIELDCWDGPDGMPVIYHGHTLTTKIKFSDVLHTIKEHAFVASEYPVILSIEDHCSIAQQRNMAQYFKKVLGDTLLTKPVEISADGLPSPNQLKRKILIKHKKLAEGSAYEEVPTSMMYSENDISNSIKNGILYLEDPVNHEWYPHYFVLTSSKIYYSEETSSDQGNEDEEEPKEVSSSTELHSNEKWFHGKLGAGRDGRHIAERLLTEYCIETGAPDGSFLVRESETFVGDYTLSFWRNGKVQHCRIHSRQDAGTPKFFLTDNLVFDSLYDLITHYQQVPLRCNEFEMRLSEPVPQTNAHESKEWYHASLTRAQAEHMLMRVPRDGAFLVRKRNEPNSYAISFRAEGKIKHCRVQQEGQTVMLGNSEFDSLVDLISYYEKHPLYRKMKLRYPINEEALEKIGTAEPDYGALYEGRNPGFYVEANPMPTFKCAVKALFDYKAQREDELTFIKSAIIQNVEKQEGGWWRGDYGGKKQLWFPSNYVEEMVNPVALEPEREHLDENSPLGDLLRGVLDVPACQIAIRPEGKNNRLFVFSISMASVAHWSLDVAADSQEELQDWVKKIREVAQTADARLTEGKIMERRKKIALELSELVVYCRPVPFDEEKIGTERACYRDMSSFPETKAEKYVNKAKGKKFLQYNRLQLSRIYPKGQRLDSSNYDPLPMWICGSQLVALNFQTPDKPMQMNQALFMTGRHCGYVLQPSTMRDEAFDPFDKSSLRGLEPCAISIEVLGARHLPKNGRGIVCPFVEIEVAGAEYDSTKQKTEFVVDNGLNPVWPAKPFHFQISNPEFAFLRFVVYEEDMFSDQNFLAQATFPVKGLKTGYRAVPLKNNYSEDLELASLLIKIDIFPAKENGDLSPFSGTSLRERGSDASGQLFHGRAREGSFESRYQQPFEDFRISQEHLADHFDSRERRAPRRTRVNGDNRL
# Chain of UniProt P62136 (P62136 whole entry, looked up): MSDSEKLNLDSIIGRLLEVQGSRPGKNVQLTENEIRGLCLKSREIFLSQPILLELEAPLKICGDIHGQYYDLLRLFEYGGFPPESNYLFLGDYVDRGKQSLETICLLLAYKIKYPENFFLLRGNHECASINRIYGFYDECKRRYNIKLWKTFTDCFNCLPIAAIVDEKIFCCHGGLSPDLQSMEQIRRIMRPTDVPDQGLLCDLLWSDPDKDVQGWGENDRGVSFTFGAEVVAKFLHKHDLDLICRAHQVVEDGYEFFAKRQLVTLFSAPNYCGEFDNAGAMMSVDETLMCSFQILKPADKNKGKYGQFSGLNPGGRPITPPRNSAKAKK
# Chain of UniProt Q8NAV1 (Q8NAV1 whole entry, looked up): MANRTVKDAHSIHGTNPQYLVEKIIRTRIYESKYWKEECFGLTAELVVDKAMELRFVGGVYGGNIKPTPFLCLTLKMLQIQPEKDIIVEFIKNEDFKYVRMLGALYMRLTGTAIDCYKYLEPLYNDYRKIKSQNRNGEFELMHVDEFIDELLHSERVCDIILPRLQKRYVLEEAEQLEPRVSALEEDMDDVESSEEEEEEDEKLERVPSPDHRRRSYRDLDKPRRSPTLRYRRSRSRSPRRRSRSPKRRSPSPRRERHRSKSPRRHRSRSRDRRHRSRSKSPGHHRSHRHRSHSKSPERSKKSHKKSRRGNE
# Chain of UniProt Q8WUK0 (Q8WUK0 whole entry, looked up): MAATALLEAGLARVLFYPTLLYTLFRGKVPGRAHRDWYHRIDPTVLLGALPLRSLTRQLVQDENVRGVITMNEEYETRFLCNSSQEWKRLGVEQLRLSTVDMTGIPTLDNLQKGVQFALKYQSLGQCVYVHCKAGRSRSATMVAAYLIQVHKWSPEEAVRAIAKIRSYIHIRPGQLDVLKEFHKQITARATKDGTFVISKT
# Chain of UniProt Q15008 (Q15008 whole entry, looked up): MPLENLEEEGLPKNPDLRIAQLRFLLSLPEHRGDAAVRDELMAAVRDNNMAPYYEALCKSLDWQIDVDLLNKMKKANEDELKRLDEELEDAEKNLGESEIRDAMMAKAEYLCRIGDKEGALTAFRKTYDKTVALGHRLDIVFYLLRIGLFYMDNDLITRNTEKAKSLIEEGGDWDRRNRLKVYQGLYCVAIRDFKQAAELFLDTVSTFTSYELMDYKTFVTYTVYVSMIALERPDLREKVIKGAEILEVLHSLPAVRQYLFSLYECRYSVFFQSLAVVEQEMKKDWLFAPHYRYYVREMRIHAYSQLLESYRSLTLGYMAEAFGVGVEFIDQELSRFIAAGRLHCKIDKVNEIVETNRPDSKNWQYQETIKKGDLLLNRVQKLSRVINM
# Chain of UniProt P49642 (P49642 whole entry, looked up): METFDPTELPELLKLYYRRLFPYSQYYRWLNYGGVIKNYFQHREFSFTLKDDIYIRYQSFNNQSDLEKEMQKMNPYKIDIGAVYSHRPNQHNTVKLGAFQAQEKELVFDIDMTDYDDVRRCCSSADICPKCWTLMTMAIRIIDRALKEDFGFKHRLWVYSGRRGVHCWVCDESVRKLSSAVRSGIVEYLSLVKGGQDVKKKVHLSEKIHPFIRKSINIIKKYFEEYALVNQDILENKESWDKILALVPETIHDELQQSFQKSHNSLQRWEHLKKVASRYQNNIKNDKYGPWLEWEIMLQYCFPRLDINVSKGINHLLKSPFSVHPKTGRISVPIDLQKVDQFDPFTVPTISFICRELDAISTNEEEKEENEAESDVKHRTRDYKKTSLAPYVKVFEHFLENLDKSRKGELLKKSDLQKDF
# Chain of UniProt Q8IWE5 (Q8IWE5 whole entry, looked up): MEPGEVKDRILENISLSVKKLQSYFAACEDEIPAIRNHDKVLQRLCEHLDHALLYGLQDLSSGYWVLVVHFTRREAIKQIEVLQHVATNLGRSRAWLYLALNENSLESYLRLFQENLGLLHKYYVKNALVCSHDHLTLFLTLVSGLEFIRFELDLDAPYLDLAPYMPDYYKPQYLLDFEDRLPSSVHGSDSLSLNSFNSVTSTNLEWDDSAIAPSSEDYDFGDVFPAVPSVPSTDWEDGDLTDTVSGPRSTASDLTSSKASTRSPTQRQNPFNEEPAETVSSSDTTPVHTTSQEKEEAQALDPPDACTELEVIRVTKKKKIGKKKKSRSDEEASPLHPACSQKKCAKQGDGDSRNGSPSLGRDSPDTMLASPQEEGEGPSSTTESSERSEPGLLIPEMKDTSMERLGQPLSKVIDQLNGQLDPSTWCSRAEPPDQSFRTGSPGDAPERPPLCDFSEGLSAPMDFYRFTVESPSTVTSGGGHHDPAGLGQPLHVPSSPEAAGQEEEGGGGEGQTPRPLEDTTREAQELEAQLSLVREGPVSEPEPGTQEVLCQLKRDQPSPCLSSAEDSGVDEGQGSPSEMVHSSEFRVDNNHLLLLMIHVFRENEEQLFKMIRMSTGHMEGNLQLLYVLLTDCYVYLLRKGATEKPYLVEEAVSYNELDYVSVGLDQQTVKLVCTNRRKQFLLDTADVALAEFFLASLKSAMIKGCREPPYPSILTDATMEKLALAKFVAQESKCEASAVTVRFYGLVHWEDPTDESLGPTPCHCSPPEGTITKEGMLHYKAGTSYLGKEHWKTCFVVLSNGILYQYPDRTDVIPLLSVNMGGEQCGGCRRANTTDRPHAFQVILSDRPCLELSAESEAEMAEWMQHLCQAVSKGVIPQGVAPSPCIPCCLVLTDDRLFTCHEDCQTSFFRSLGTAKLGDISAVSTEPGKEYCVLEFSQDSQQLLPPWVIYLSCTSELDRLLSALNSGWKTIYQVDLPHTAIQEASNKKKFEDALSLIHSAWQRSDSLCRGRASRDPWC
Target,log2 fold change [1],log2 fold change [2],log2 fold change [3],log2 fold change [4],log2 fold change [5],log2 fold change [6],log2 fold change [7],log2 fold change [8],log2 fold change [9],log2 fold change [10]
PKM (UniProt P14618),0.003,0.021,0.013,-0.044,0.007,-0.013,-0.026,-0.029,-0.019,0.02
PPP1CA (UniProt P62136),0.042,0.042,0.013,-0.069,0.048,0.026,0.034,-0.045,-0.003,0.083
PSMD6 (UniProt Q15008),0.033,-0.046,-0.08,0.052,-0.071,-0.02,0.047,0.03,0.057,0.056
PPT2 isoform 3 (UniProt Q9UMR5),0.074,-0.182,-0.021,-0.148,0.057,0.001,-0.04,-0.069,0.006,-0.041
PLIN2 (UniProt Q99541),-0.103,-0.841 (active),0.054,0.03,0.098,-0.31,-0.086,0.031,-0.092,-2.6 (active)
PLEKHM2 (UniProt Q8IWE5),0.023,-0.162,0.02,-0.047,0.044,-0.06,0.144,0.04,0.064,-0.02
PCID2 (UniProt Q5JVF3),0.157,-0.171,-0.138,0.246,-0.02,-0.149,-0.028,0.058,-0.005,-0.096
PLCG1 isoform 2 (UniProt P19174),0.016,-0.412 (active),-0.09,0.16,-0.037,0.107,0.016,0.161,0.001,-0.178
PRKCB isoform 2 (UniProt P05771),0.019,-0.039,0.039,-0.063,0.035,-0.079,0.018,0.032,-0.01,-0.017
PRPF38A (UniProt Q8NAV1),-0.029,0.018,0.017,0.009,0.037,-0.042,-0.071,0.017,0.006,-0.024
PRIM1 (UniProt P49642),0.051,-0.066,0.039,0.086,-0.011,-0.131,0.001,0.102,0.007,-0.082
POGZ (UniProt Q7Z3K3),0.044,-0.019,0.242,0.01,-0.115,0.143,0.153,0.142,0.053,-0.221
PRKAR2A (UniProt P13861),0.046,-0.038,0.089,-0.159,0.069,-0.02,0.04,0.023,0.03,-0.056
PRIM2 (UniProt P49643),0.078,-0.063,0.154,0.066,-0.038,0.07,0.059,0.145,-0.06,-0.061
PTPMT1 (UniProt Q8WUK0),0.086,-0.546 (active),0.039,-0.026,0.118,-0.125,-0.001,0.109,-0.036,-0.429 (active)
